# Assay outcomes: PubChem BioAssay, several laboratories
# The list is not random: actives were taken first. Their share in the collection is about 2.8%.
# HSP90 inh – inhibitors of HSP90 luciferase refolding in rabbit reticulocyte lysate; luciferase refolding luminescence, 3 h; inhibition, % at 5.6 µM; 0.91% of 290,000 active; AID 1789;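 active = inhibition above the screen-wide mean plus 3 SD, computed separately per campaign, cut at about 16% in these data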;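 note: 0% = DMSO wells and 100% = 60 µM geldanamycin wells; inhibitors lower the luminescence because luciferase stays unfolded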
# SENP8 block-1 – blocks human SENP8 cleavage of Nedd8 substrate; recombinant SENP8, Nedd8 substrate fluorescence; inhibition, % at 20 µM; 0.64% of 360,000 active; AID 602440; in the data active = inhibition mostly above about 40%, no sharp cut-off; inactive = mostly below about 27%
# Platelet DG rel – platelet dense granule release activity. 0.22% of 300,000 active. human platelet-rich plasma, SFLLRN dense granule ATP release, luminescence. inhibition, %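 (compounds screened at 7.5 µM in platelet-rich plasma)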. AID 1663;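 active = mean replicate score, as percent of positive control, at or above 50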
# SENP6 inh – inhibitors of human SENP6 protease; Q9GZR1; Recombinant SENP6 catalytic domain, aminoluciferin luminescence; inhibition, % at 10 µM; 1.8% of 330,000 active;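 active = inhibition above about 50% at the single tested dose, limit read from the data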;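 note: plate controls were DMSO wells with enzyme for no effect and DMSO wells lacking enzyme for full effect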
# SENP8 block-2 – inhibitors of human SENP8 protease. Q96LD8. purified SENP8, Z-RLRGG-aminoluciferin cleavage, luminescence. inhibition, % at 10 µM. 1.2% of 330,000 active; in the data active = inhibition above about 50%
# SENP7 block – SENP7 protease inhibition | Q9BQF6 | recombinant SENP7, Z-RLRGG-aminoluciferin luminescence, 40 min | inhibition, % at 5 µM | 1.5% of 330,000 active | AID 434973;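 active = inhibition above about 50% at the single test dose, limit read from the data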;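 note: plate controls were DMSO with enzyme for no effect and no enzyme buffer wells for full effect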
# Target sequence (Q9BQF6 706-1050 limits assumed): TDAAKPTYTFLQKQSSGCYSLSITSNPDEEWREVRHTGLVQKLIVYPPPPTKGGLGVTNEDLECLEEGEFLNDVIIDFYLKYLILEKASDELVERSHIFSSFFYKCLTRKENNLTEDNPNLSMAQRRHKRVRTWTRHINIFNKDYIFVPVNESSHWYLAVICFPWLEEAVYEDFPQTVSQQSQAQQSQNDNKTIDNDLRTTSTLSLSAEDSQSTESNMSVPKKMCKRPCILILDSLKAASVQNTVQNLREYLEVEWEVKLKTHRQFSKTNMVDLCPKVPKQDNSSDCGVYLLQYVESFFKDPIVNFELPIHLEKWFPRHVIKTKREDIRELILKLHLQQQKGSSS
# SENP8 conf – human SENP8 inhibition, confirmed; shares compounds with SENP7 block; inhibition, % at 12.5 µM; Recombinant SENP8, Z-RLRGG-aminoluciferin luminescence, 60 min; 40% of 6,200 active;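 active = mean inhibition across replicates above about 50%, limit read from the data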
# SENP6 confirm – confirmation of human SENP6 protease inhibitors; shares compounds with SENP7 block; recombinant SENP6, Z-RLRGG-aminoluciferin luminescence; inhibition, % at 12.5 µM; 58% of 6,200 active
# SENP7 conf – human SENP7 inhibition, confirmed | inhibition, % at 12.5 µM | recombinant SENP7, Z-RLRGG-aminoluciferin luminescence, 40 min | 69% of 6,200 active | shares compounds with SENP7 block
# Casp3 SENP sel – inhibits human caspase-3 in SENP selectivity test | AID 488918 | purified caspase-3, Z-DEVD-aminoluciferin luminescence, 60 min | inhibition, % at 12.5 µM | shares compounds with SENP7 block | 60% of 6,200 active;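 active = mean inhibition above about 50%, limit read from the data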;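 note: plate controls were enzyme with DMSO for no effect and wells without caspase-3 for full effect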
# SENP luc ctr – luminescence interference (SENP counter-screen); shares compounds with SENP7 block; Pre-incubated SENP8/Z-RLRGG-aminoluciferin, luciferase luminescence interference; inhibition, % at 12.5 µM; 39% of 6,200 active; AID 488919;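 active = mean inhibition above about 50% when retested at one dose, limit read from the data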;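 note: plate controls were DMSO wells with completed reaction for no effect and substrate without enzyme for full effect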
# An asterisk follows results filed as active; . = no result given.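 Rule for the calls, unless noted: active = mean inhibition above about 50% in the one-dose retest (limit read from the data); inactive = the rest.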
SMILES,HSP90 inh,SENP8 block-1,Platelet DG rel,SENP6 inh,SENP8 block-2,SENP7 block,SENP8 conf,SENP6 confirm,SENP7 conf,Casp3 SENP sel,SENP luc ctr
c1ccc2c3c(cc(N4CCOCC4)c2c1)OC1(N2CCOCC2)CCCCC1O3 (stereo unspecified),1,-290,-5,80*,38,45,11,18,11,4,3
O=C(Oc1ccc2ccc(O)cc2c1)c1ccccc1Cl,-4,12,-4,89*,74*,70*,-20,76*,91*,34,67*
Cc1ccc(Sc2ncccc2COC(=O)Nc2c(C)cccc2C)cc1,0,20,10,-1,11,-7,.,.,.,.,.
Clc1ccc(COn2c(-c3ccccc3)nc3ccccc32)cc1,-1,-6,0,10,2,1,.,.,.,.,.
CC(=O)C1=C(O)C(=O)N(c2ccc(Br)cc2)C1c1cccc([N+](=O)[O-])c1 (stereo unspecified),-7,18,8,-5,-7,-12,.,.,.,.,.
CCOC(=O)c1sc(=NC(=O)c2ccc(Cl)s2)n(C)c1C,7,-402,-9,-24,8,53*,13,12,28,23,12
O=C1CC(=O)N(c2ccccc2)c2ccccc21,-2,10,6,2,1,1,.,.,.,.,.
O=C(Nc1ccc(COc2ccccc2)cc1)Nc1cccc(C(=O)O)c1,7,4,-4,97*,93*,92*,48,100*,18,60*,45
O=C(C=Cc1ccc2c(c1)OCO2)c1ccccc1,.,-57,.,.,.,.,.,.,.,.,.
O=S1(=O)N=C(Nc2nc3c(s2)CCCC3)c2ccccc21,3,9,.,86*,77*,76*,83*,78*,94*,86*,52*
C/C(=N\Nc1cccc2cccnc12)c1ccccc1O,-1,-6,4,82*,77*,88*,7,18,22,25,3
CN1CN(C)C(c2ccncc2)=C1c1ccncc1,3,17,1,0,-3,2,.,.,.,.,.
Cc1csc(NC(=O)c2cc(C)oc2C)n1,-3,2,5,69*,46,59*,64*,63*,89*,84*,65*
O=C(Nc1ccc2c(c1)OCCO2)c1ccccc1F,14,10,18,76*,58*,78*,69*,68*,92*,90*,81*
Fc1cccc(F)c1CSc1nc2ccccc2[nH]1,2,9,1,77*,52*,74*,62*,62*,89*,71*,74*
CC(=O)Nc1ccc(C(=O)N2CCCc3ccccc32)cc1,3,7,-1,-12,14,1,.,.,.,.,.
CCOC(=O)c1sc(=S)n(-c2ccc(OC)cc2)c1C,3,9,-18,-10,10,2,.,.,.,.,.
CCCCCc1ccc(-c2ccc(OC)cc2)nc1,-5,12,5,52*,27,39,25,32,64*,34,32
Cc1ccc(C(=O)O)c(C(=O)Nc2nc3ccccc3s2)c1,-2,16,-2,69*,67*,-2,90*,91*,100*,95*,76*
N#C/C(=C/c1ccc(O)c(O)c1)c1nc2ccccc2[nH]1,0,-86,9,80*,70*,72*,82*,81*,94*,78*,15
COc1ccc(/C=C2\CCc3ccccc3C2=O)cc1O,4,4,43,99*,95*,95*,96*,99*,101*,92*,95*
CCCCCn1nc(C(=O)N(CCOC)c2c(N)n(CCCC)c(=O)[nH]c2=O)c2ccccc2c1=O,.,-16,-6,-3,-8,-2,.,.,.,.,.
CCOC(=O)CNc1ccc2c(c1)OCO2,1,1,17,59*,4,-1,13,12,8,2,-3
